From PubChem BioAssay (NCI) come the findings set out here.

SMILES strings stand for the structures. About 83,000 compounds went through this panel and 20% of them were active in at least one assay; those are over-represented in the sample as a whole.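 Note: values are percent growth. 100 is the growth of untreated cells, values between 100 and 0 indicate rising inhibition; between -100 and 0 indicates cell death.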 The source made the active and inactive calls. How the source made its calls: active means growth percent below 10; inactive means the rest.

The subject of one assay is HT29 colon. The assay is described as follows: NCI-60 one-dose screen, 48 h (100 = growth as untreated, 0 = no growth, -100 = all killed). To be noted: 10 µM unless noted.
Take `C#CC#CC#CC#CC#CC#CC#CC#CCC1OCC(COC(=O)O[C@@H](C(=O)O[C@H]2C[C@@]3(O)[C@@H](OC(=O)c4ccccc4)[C@@H]4[C@]5(OC(C)=O)CO[C@@H]5C[C@H](O)[C@@]4(C)C(=O)[C@H](OC(C)=O)C(=C2C)C3(C)C)[C@@H](NC(=O)c2ccccc2)c2ccccc2)O1` (some centres not stated): the growth is 5.02% (active).

For `COc1ccc(/C=C/C(=O)c2cc3c(N)c(C(=O)Nc4ccc(OC)cc4)sc3nc2C)cc1`, the growth is -18% (active).

On to `N=C(N)c1ccc(-c2ccc(-c3ccc(Cl)cc3)o2)o1`, for which the growth is -58.3% (active). Take `COc1ccc(-c2nnc(SCC(=O)Nc3ccc(/C(C)=N\O)cc3)n2-c2ccccc2)cc1OC`: the growth was 91.2% (inactive). In the case of `Cc1ccc(-c2nc(C#N)c(S(=O)(=O)NCCO)o2)cc1`, the growth is 24.2% (inactive). On the same count and under the same terms, next, `N#CC(C#N)N=Nc1ccc(Cl)cc1Cl`: 81.8% (inactive); `C=CCOC(=O)C1=C(C)NC(=O)NC1c1c(Cl)n(C)c2ccccc12` (configuration not stated): 110% (inactive); `CCCCCCCCn1ccc2cc(NC(=O)Cn3cc(CN4CCCCCC4)nn3)ccc21`: -48.3% (active). The same measure, in the same setting: then `O=C(CN1C(=O)NC2NC(=O)NC21)N/N=C/c1ccc(Cl)cc1Cl` (configuration not stated), with 110% (inactive). Regarding `COc1cc(C2=NN(C(C)=O)C(c3ccc(N(C)C)cc3)C2)cc(OC)c1OC` (configuration not stated), the growth was 108% (inactive). On the same count and under the same terms, next, `COc1cccc(/C=C/C(=O)c2cc3c(N)c(C(=O)Nc4cccc(Cl)c4C)sc3nc2C)c1`: -80.7% (active); `CCCn1c(=S)sc2c1nc(C)n1c(Nc3ccccc3)nnc21`: 87.5% (inactive). Same read-out and setting: then `OC(c1ccccc1)(c1ccccc1)c1ccccc1-c1ccccc1`, with 73.4% (inactive).

A further assay deals with SNB-75 CNS. The description is as above. Particulars: 10 µM unless noted.
On to `NC(=O)c1c(NC(=O)c2ccc(Cl)cc2)sc2c1CCC(=O)C2`, for which the growth was 45.4% (inactive). On the same count and under the same terms, next, `COc1ccc(/C(C)=C(\c2ccc(OCCN3CCCCCC3)cc2)c2ccc(OC(=O)c3ccccc3)cc2)cc1`: 83.3% (inactive); `Clc1ccc(-c2cn3ccsc3n2)c(Cl)c1Cl`: 86.4% (inactive). On the same count and under the same terms, next, `COc1ccc(Cl)cc1Nc1nc(C(F)(F)F)ccc1C(=O)N/N=C/c1ccccc1Cl`: 50% (inactive); `Cc1cc(C)cc(Nc2ccc([N+](=O)[O-])c(NCCN3CCOCC3)n2)c1`: 31.3% (inactive). Still for that read-out and setting: then `C=CCn1c(SCC(=O)Nc2ccc(C(=O)/C=C/c3cc(OC)c(OC)c(OC)c3)cc2)nnc1-c1cc(-c2ccc(OC)cc2)nc2ccccc12`, with 85.1% (inactive); and `C#CCOc1cccc(-c2ncc3cc(NC(=O)CCl)ccc3n2)c1`, with 24.4% (inactive). As to `Cn1cc(-c2nn3cc(-c4ccccc4)nc3s2)c2ccccc21`, the growth was 39.8% (inactive).

As to `Cc1cc2nc3c4ccccc4n(CCN(C)C)c3nc2cc1C`, the growth was 4.8% (active). Same read-out and setting: next, `CCC(C)Nc1ccc(NC(C)CC)cc1` (configuration not stated): 83.2% (inactive); `O=C(CCCCCCN1CC(=O)N2[C@@H](C3CCCCC3)c3[nH]c4ccccc4c3C[C@H]2C1=O)NO`: 38.1% (inactive). On the same count and under the same terms, next, `C(/C=C/c1ccccc1)=Nc1ccc(CCc2ccc(N=C/C=C/c3ccccc3)cc2)cc1`: 116% (inactive); `Cc1c2ccccc2nc2c1ccc1cccnc12`: 71.1% (inactive). Same read-out and setting: next, `Cc1ncc(C(=O)Nc2ccc(CN3CCN(C)CC3)c(C(F)(F)F)c2)cc1C#Cc1cnc(N)c2cnccc12`: -90.6% (active).

For the compound `CC(C)(C)C(=O)/C=C/c1ccc([N+](=O)[O-])cc1`, the growth was 81.1% (inactive).

For `N#Cc1c(-c2ccccc2)nc2c(c(-c3ccccc3)nn2-c2ccccc2)c1-c1ccc(N2CCOCC2)cc1`, the growth was 86.9% (inactive). On the same count and under the same terms, next, `Cc1ccc(C)n1/C=C/n1c(C)ccc1C`: 80.7% (inactive); `CN(C)Cc1ccc(C(=O)Nc2ccc3ncnc(Nc4ccc(Oc5cccc(F)c5)c(Cl)c4)c3c2)cc1`: 18.5% (inactive); `O=c1[nH]cnc2c1C(c1ccc(Br)cc1)c1sc3c(F)cccc3c1O2` (configuration not stated): 85.1% (inactive). For the compound `CS(=O)(=O)Nc1cncc(-c2ccc3ncnc(Nc4ccc(F)c(Cl)c4)c3c2)c1`, the growth was 33% (inactive).

On to `Cc1cc(N2CCN(C)CC2)nc(NCc2cc(Nc3ccnc4cc(Cl)ccc34)ccc2F)n1`, for which the growth was 21.2% (inactive). Same read-out and setting: then `COc1ccc(-c2ccc(=O)oc2C#Cc2cc(OC)c(OC)c(OC)c2)cc1O`, with -13.4% (active).

Regarding `COc1cc(/C=C2\C(=O)N(c3c(Cl)cccc3Cl)c3ccccc32)cc(OC)c1OCCCCCCn1c2ccccc2c(=O)c2ccccc21`, the growth is 73.6% (inactive). Same read-out and setting: then `CC/C=C1/C(=O)C=C[C@@H]1C/C=C\CCCC(=O)OC`, with 91.5% (inactive).
